Screens deposited in PubChem by The Scripps Research Institute Molecular Screening Center.
In the library only some 3.4% were active in any assay of this set; here they are far more common.
FBW7 act – human FBW7 E3 ligase activation, primary screen; AID 1259310; normalized activity (activation), % at 26.1 µM; Q969H0; AlphaScreen FBW7–phospho-cyclin E peptide binding, activator screen; 0.13% of 650,000 active; in the data active = normalized activity above about 1.9%;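 note: purified mutant Fbw7 with reduced substrate affinity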
MITF inh – human MITF inhibition, primary screen. inhibition, % at 2.6 µM. 0.91% of 650,000 active. AlphaScreen MITF homodimerization, bead proximity signal. O75030; in the data active = inhibition above about 50%;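 note: 0% = vehicle wells with protein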
TEAD-YAP inh – TEAD-YAP interaction inhibition | 1.4% of 640,000 active | HEK-TIYL cells, TEAD-Gal4/YAP UAS-luciferase luminescence | inhibition, % at 9.12 µM; in the data active = inhibition above about 32%;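 note: 0% = median of test compound wells and 100% = reference inhibitor wells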
GPR151 ag – activates the human receptor GPR151 | Q8TDV0 | activation, % at 11.2 µM | PathHunter beta-arrestin GPR151 cells, luminescence | 1% of 650,000 active; in the data active = activation above about 4.9%;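 note: 0% = median of compound wells and 100% = cells with positive control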
Target sequence (Q8TDV0 whole entry, looked up): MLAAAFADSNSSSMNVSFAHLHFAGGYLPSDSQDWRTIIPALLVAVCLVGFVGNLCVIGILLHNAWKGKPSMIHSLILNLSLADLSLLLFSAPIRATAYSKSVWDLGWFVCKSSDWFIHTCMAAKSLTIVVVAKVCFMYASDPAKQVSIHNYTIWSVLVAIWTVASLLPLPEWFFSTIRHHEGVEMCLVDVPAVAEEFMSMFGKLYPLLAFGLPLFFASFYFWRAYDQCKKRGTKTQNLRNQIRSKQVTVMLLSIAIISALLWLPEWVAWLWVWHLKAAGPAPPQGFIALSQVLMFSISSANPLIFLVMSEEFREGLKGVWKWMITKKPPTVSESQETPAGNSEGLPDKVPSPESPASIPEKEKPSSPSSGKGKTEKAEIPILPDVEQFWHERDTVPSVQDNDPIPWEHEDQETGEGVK
Starred values were filed as active, the others as inactive.

SMILES	FBW7 act	MITF inh	TEAD-YAP inh	GPR151 ag
CCCCCCCC(=O)NNC(=O)c1ccc(Cl)cc1	0	9	-4	0
C=CCN1/C(=C/C(=C/c2sc3ccccc3[n+]2CC=C)CC)Sc2ccccc21	0	52*	83*	4
CCOc1cc(/C=N/NC(=O)Cn2c3ccccc3c(=O)c3ccccc32)ccc1O	0	-12	59*	2
O=C(Cc1ccccc1)c1ccc(O)cc1O	0	12	-5	1
Cc1ccc2nc(N(CCCn3ccnc3)C(=O)c3ccc(F)cc3)sc2c1	0	4	-2	0
CCOC(=O)N1CCc2c(sc(NC(=O)c3ccccc3[N+](=O)[O-])c2C#N)C1	0	-10	53*	1
CCCNC(=O)c1oc(=O)c2ccccc2c1-c1ccccc1	0	-6	-2	-1
CCc1cc(-c2onc(C)c2-c2ccc(OC)cc2)c(O)cc1OC	0	16	45*	0
CC1(C)CC(N2CCCC2)=CC(=[N+]2CCCCC2)C1	0	20	70*	0
CCN(CC)CCCNC(=O)c1sc2ncn(CC(=O)N3CC(C)CC(C)C3)c(=O)c2c1C (configuration not stated)	0	3	1	0
CC(=O)N[C@H]1[C@H](Oc2ccc(Cl)cc2Cl)O[C@H](CO)[C@@H](O)[C@@H]1O	0	-5	-2	1
O=C(Nc1cccc(Cl)c1)c1ccc(CN2CCc3ccccc3C2)cc1	0	-19	40*	-2
COc1ccc(-n2nc3c(c2NC(=O)c2cc([N+](=O)[O-])ccc2Cl)CS(=O)(=O)C3)cc1	0	9	73*	-1
Cc1noc(C)c1-c1nc(NC2CC2)c2ncn(Cc3ccc(C(F)(F)F)cc3)c2n1	0	14	-6	0
CSc1nc2ccc(NC(=O)CN3C(=O)c4ccccc4C3=O)cc2s1	0	-12	-9	0
Cc1ccc(OCCN2CCOCC2)cc1C	0	-18	-8	1
O=[N+]([O-])c1cccnc1N/N=C/c1ccccc1O	0	14	47*	-2
Oc1cccc2ccc(/C=C/c3ccccc3)nc12	0	2	32*	-7
COc1ccc(CCNc2cc(C)nc(Nc3ccc(N4CCOCC4)cc3)n2)cc1	0	22	60*	4
CC(=O)N1CCc2c(sc(NC(=O)c3ccccc3C)c2C#N)C1	0	-3	51*	2
COc1ccc2c(c1)CC(C(=O)Nc1ccc(-c3cn[nH]c3)cc1OCCN)CO2 (configuration not stated)	0	27	38*	0
Cc1cc(=O)[nH]c(N/N=C/c2c(O)ccc3ccccc23)n1	-1	62*	89*	-1
O=C(O)c1ccc(N=Cc2sc3ccccc3c2O)cc1	0	-3	52*	-4
N[C@H](Cc1ccc(I)cc1)C(=O)O	0	5	-4	-1
Cc1ccc2nc(-c3ccc(NC(=O)c4cc(I)ccc4Br)cc3)oc2c1	0	7	-29	-1
SMILES	FBW7 act	MITF inh	TEAD-YAP inh	GPR151 ag
CCN(CC)CC(Nc1ccc(S(=O)(=O)N2CCCC2)cc1[N+](=O)[O-])c1ccccc1 (configuration not stated)	0	21	-7	0
O=C(CCCCCN1C(=O)c2ccccc2C1=O)Nc1ccccc1	0	3	-8	0
CCN1CCN(C(=O)c2cccc(F)c2F)CC1	0	-7	-4	0
O=C1C(=O)N(CCCn2ccnc2)C(c2ccccc2)/C1=C(/O)c1ccccc1 (configuration not stated)	0	15	4	-1
OCC1CCN(C2CCCN(Cc3cccc(Cl)c3)C2)CC1 (configuration not stated)	0	13	7	-1
CCOC(=O)/C(=N\Nc1ncnc2ccccc12)c1cccs1	0	-3	36*	-10
O=C(Cc1ccccc1)N/N=C/c1cccc2ccccc12	0	9	1	1
CC1C(=O)NN=C1C(=O)N/N=C\c1cccnc1 (configuration not stated)	0	-10	35*	-1
Cc1nc2c(cnn2-c2ccccc2)c(=O)n1-c1cccc2ccccc12	0	7	37*	0
CCN(Cc1ccccc1)C(=O)c1sc2nc3n(c(=O)c2c1C)CCCC3	1	10	37*	1
c1ccc(CNc2nc(NC3CCN(Cc4ccccc4)CC3)nc3c2ncn3C2CCCCC2)cc1	0	27	-9	-1
COc1ccc(CCNC(=O)c2cnc(Nc3ccc(-n4ccnc4)cc3)s2)cc1	0	4	-2	1
O=C(O)c1ccc(-c2cnc3ccc(NCc4ccc5c(c4)OCO5)nn23)cc1	0	-16	-3	-1
NC(=O)c1ccsc1NC(=O)CSc1nnc(-c2ccccc2)n1-c1ccccc1	0	2	45*	0
COc1cc(/C=N/NC(=O)Cn2c(-c3nonc3N)nc3ccccc32)ccc1O	0	6	45*	0
COc1cc(Nc2nc(Nc3ccccc3)nc3c2ncn3-c2ccsc2)cc(OC)c1OC	0	2	23	0
Cc1ccc(C(=O)NCC(=O)OCC(=O)c2ccc(-c3ccccc3)cc2)s1	0	-12	-5	2
Cc1ccc(-n2c(SCC(=O)N3CCCC3)nc3c(sc(=S)n3-c3ccccc3C)c2=O)cc1	0	39	3	0
CC1(C)Oc2ccc3ccc(=O)oc3c2C/C1=N\Nc1ccccc1	1	2	49*	-1
O=C(/C=C\Nc1ccccn1)c1ccccc1	0	14	41*	-6
COc1ccc(OC)c(C2C3=C(COC3=O)Nc3cc4c(cc32)OCO4)c1 (configuration not stated)	1	-7	55*	-1
O=C(O[C@@H]1Cc2c(O)cc(O)cc2O[C@@H]1c1cc(O)c(O)c(O)c1)c1cc(O)c(O)c(O)c1	0	77*	2	-1
O=C(c1ccccc1)n1c2ccccc2c2ccccc21	0	18	36*	0
CN1C2CCC1/C(=C\c1ccco1)C(=O)/C2=C\c1ccco1	0	54*	4	-1
CC(=O)Nc1ccc(Nc2nc(C)c([N+](=O)[O-])c(Nc3ccccc3)n2)cc1	0	6	29	3
SMILES	FBW7 act	MITF inh	TEAD-YAP inh	GPR151 ag
COc1cc(CN2CCc3nncn3CC2)cc2c1OCO2	0	0	6	2
CCC1=NN2C(=N)/C(=C/c3cc(Br)c(OCCOc4ccc(C)cc4)c(OC)c3)C(=O)N=C2S1	1	61*	-14	-2
O=C(NCC1CC1)c1cc(Cc2cccc3ccccc23)no1	0	-4	-10	1
COc1cccc(C2C(C#N)=C(N)Oc3c2ccc2ccccc32)c1 (configuration not stated)	0	-26	58*	0
C=CCn1c(C)cc(C(=O)CSc2nc3ccccc3[nH]2)c1C	0	15	53*	0
O=C(Cc1cccs1)N/N=C\c1ccc(O)cc1	0	18	-12	-2
Cc1ccc(S(=O)(=O)NCc2ccccc2)cc1C	0	8	-2	2
CCOC(=O)C1CCN(C(=O)Nc2ccc(NC(=O)C3CCN(C(=O)OCC)CC3)cc2)CC1	6.1*	4	-3	1
COCCn1c(C)cc(/C=C2/C(=O)NC(=O)N(Cc3ccco3)C2=O)c1C	0	28	1	0
